Screening data as filed in PubChem BioAssay.
These entries were drawn from the full list.
aSyn UTR act: Activators via SNCA 5'UTR binding, MLPCN. alpha-synuclein 5'UTR reporter, activators screen. activity score, % (tested at 7.5 µM), hits read low. actives 7.1% (n = 300,000). AID 1814; in the data active = activity score below about -60%
Numbers stand for hits; 0 = inactive.

SMILES	aSyn UTR act
COCCn1c(C(F)(F)F)ccc(NC(=O)c2ccccc2)c1=O	-97
O=C(Nc1ccc2ccccc2n1)c1ccccc1Br	-146.2
CC(=O)Nc1sc(C)c(C)c1C(=O)Nc1ccc(C)cc1	-66
CCOC(=O)c1ccc(NC(=O)Oc2ccccc2)cc1	-66
CCn1c(Cn2nnc(-c3ccccc3)n2)nnc1SCC(=O)Nc1ccc(C(C)=O)cc1	-92
O=[N+]([O-])c1ccc(N/N=C/c2cccs2)nc1	-187.1
Cc1ccc(N=Nc2c(N)nn(-c3ccccc3)c2N)cc1	-183
COc1ccc(C2C(C(=O)Nc3cc(OC)c(OC)c(OC)c3)c3ccccc3C(=O)N2C)cc1 (configuration not stated)	0
CC1CCCC(C)N1C(=O)c1cc(-c2ccc(Cl)c(Cl)c2)on1 (configuration not stated)	-173.5
COc1cccc(C2=CC(c3ccc(N(C)C)cc3)n3nnnc3N2)c1 (configuration not stated)	-76
O=C(/C=C/c1ccco1)Nc1cccc2cccnc12	-168
CC(=Nc1ccccc1)C1=C(O)CSC1=O	-94.6
O=c1c2ccccc2nc2oc3ccccc3n12	-148
N#C/C(=C/c1ccc(N2CCCC2)c([N+](=O)[O-])c1)c1nc2ccccc2[nH]1	-78
CSC1=NSC2=NC(=O)/C(=C\c3cccs3)C(=N)N12	-198.9
Cc1cc(Cl)ccc1OCC(=O)Nc1ccncc1	-81
Cc1nc2cc(NC(=O)Nc3ccc(Br)cc3)ccc2o1	-192.3
CC(/C=N/NC(=O)c1ccc2nc(C)[nH]c2c1)=C\c1ccccc1	-67.4
Cc1ccc(C(=O)NC2=NCCS2)cc1	-118.4
CC1=NN(C(N)=S)C(=O)C1N=Nc1ccc(Cl)cc1 (configuration not stated)	-143
CC(=O)Oc1ccccc1-c1nc(/C=C/c2ccccc2)no1	-162.0
O=C(c1nn2c(C(F)(F)F)cc(-c3ccco3)nc2c1Br)N1CCCc2ccccc21	0
COc1c(C)cccc1C(=O)Nc1ccc(CN2CCCCC2)cc1	-101
CCOC(=O)c1ccc(NC(=O)N2CCc3ccccc32)cc1	-189
O=C(Nc1cccc(F)c1)N1CCC(c2ccccc2)CC1	-109
SMILES	aSyn UTR act
O=C(c1ccc2c3n(nc2c1)-c1ccccc1CO3)N1CCOCC1	-114
CC(/C=C/c1ccccc1F)=N\NC(=O)c1cccc(F)c1	-139.4
O=C(NNC(=O)c1ccccc1O)c1ccco1	-82
COc1cnc(-c2ccccn2)nc1NC(C)C	0
Cc1ccc(OCC(=O)Nc2ccccc2[N+](=O)[O-])c(Br)c1	-207.2
COCCNC(=O)c1c[nH]c2ccc(S(=O)(=O)N3CCc4ccccc43)cc2c1=O	0
N/C(=N\NC(=O)Nc1ccccc1)c1ccccn1	-167.5
N#C/C(=C/Nc1ccccc1)c1ccsc1	-79
S=C(NCCc1ccccc1)Nc1ccccn1	-140.6
Oc1ccc(N=C/C=C/c2cccc(Br)c2)cc1-c1nc2ccccc2s1	-99
CSCc1nc2sc(C(=O)Nc3nc(C)cs3)c(C)c2c(=O)[nH]1	-92
Clc1ccc2nc(CSCc3ccccc3)cn2c1	-166.8
Cc1ccc(S(=O)(=O)Nc2ccccc2-c2ccccc2)cc1	0
COc1ccccc1C(O)Cc1nc2ccccc2n1C (configuration not stated)	-87.5
Cc1ccc(CNc2ccc3c(c2)ncn3C(C)(C)C)cc1	-97
O=C(Oc1c(-c2ccccc2)c(=O)n2c3c(cccc13)CC2)c1cccc([N+](=O)[O-])c1	0
Cc1ccc(C(=O)N/C(=C\c2ccc(-c3ccc(Cl)cc3)o2)C(=O)NCCCN(C)C)cc1	0
Cc1ccc(-c2nc3ccccc3s2)cc1NC(=O)c1ccc2c(c1)OCO2	-76
Cc1nn(-c2ccccc2)c(C)c1/C=N/NC(=O)c1cccs1	-67.7
Cc1nn(-c2ccccc2)c(C)c1/C=N/NC(=O)c1cc(-c2ccccc2)n[nH]1	0
O=c1c2c3c(sc2nc2n1CCCCC2)CCCCC3	-153
COC(=O)c1cccc(N/C=C(\[N+](=O)[O-])S(=O)(=O)c2ccccc2)c1	-62
Cc1ccc(S(=O)(=O)c2nc(S(=O)(=O)c3ccc(C)cc3)c(N3CCN(CCO)CC3)s2)cc1	-64
COC(=O)/C=C/c1ccccc1S(=O)(=O)N(Cc1ccccc1)Cc1ccco1	0
c1ccc(-c2nnsc2Sc2ccccn2)cc1	-91
SMILES	aSyn UTR act
Cc1ccc(NC(=O)c2cnccn2)cc1C	-72
C#Cc1cccc(NC(=O)CSc2nnc(-c3ccc(C(F)(F)F)cn3)o2)c1	-124
O=C(c1c(Cl)nc2sccn12)N(C(=O)c1c(Cl)nc2sccn12)c1ccc(Cl)cn1	-195.5
Cc1ccc(C(=O)CSc2nnc(N)s2)c(C)c1	-92
Cc1ccc(Oc2nccc(-c3ccc(Cl)cc3)n2)cc1	-67.1
O=C(Nc1ccc(Cl)cc1)c1ccc2snnc2c1	-149.2
O=C(NCCc1ccc(Cl)cc1)C1CCC(CNc2nc(=S)[nH]c3ccccc23)CC1 (configuration not stated)	0
O=C(N[C@@H](Cc1ccccc1)C(=O)NC1CCCCCC1)c1ccco1	-78
Cc1cc(Cl)c(O)c(-n2nc3ccccc3n2)c1	-143
C/C(=N\NC(=O)c1ccc(Cl)cc1)c1ccccn1	-62.9
CC1CC1C(=O)Nc1nc(-c2cccs2)c(-c2cccs2)s1 (configuration not stated)	-71
C=CCNc1nc(-c2ccc3c(c2)OCCO3)cs1	-133.7
O=C(Nc1ccccn1)c1ccc(C(=O)Nc2ccccn2)cc1	-104
Cc1cnc(NC(=O)CSc2ccccc2)s1	-108
Cc1ccccc1Cn1cc(NC(=O)c2noc(C(C)C)c2[N+](=O)[O-])cn1	0
CCOc1ncccc1C(=O)Nc1ccc2nc(C)sc2c1	-75
CCCOc1ccc(-c2csc3nc[nH]c(=O)c23)cc1	-159.3
COC(=O)c1ccc(Nc2nc(C)cc(C)n2)cc1	-83
Cn1c(SCc2nc3ccccc3s2)nnc1-c1cccs1	-67.1
O=C(Nc1ccc2c(c1)OCO2)N1CCN(c2ccccc2)CC1	-195
CCOc1ccc2nc(SCC(=O)c3cccs3)sc2c1	-122
CCCN1C(=O)S/C(=C/c2ccc(N3CCOCC3)o2)C1=O	-83
CC(C)C(=O)Nc1cccc(-c2cnc3ccccc3n2)c1	-114.8
COCCn1c(COc2ccc(C)cc2)nc2ccccc21	-95
Cc1nc(NC(=O)CN2CCOCC2)sc1-c1ccccc1	-74
SMILES	aSyn UTR act
O=[N+]([O-])c1ccc(-c2csc(N3CCCCCC3)n2)cc1	-78
CCOC(=O)c1c(C)nn(-c2ccc(NC(=O)/C=C/C(=O)O)cc2)c1C	0
O=c1c2c3c(sc2nc2n1CCCCC2)C(O)CCC3 (configuration not stated)	-85.0
CC1(C)Cc2c(sc3nc(N/N=C/c4ccccc4)[nH]c(=O)c23)CO1	-78
CC(C)Oc1cccc(C(=O)NC(=S)Nc2cccnc2)c1	-114.2
CCc1ccc(OCc2ccc(C(=O)O)o2)cc1	-144.7
C=C(C)C1CC=C(C)/C(=N/NC(=O)c2cccs2)C1 (configuration not stated)	-124
Cn1c(/C=C/c2ccccc2[N+](=O)[O-])nc2ccccc2c1=O	-133
C/C(=C\c1ccccc1)C(=O)Nc1nc2ccc([N+](=O)[O-])cc2s1	-79.1
O=C(Nc1ccc2nc(-c3ccccn3)[nH]c2c1)C1CCCCC1	-144
c1ccc(Sc2cnc3ccccc3n2)cc1	-169
CC(=O)Cn1ncc(N2CCCCC2)c(Cl)c1=O	-80
Nc1c(-c2ccccc2)cnn1-c1ccc(C(=O)O)cc1	-130
CCc1ccc(-c2ccc(C(=O)C(F)(F)F)[nH]2)cc1	-80
CSC1=C(C#N)C(c2ccc(Cl)cc2)C2=C(CC(C)(C)CC2=O)N1 (configuration not stated)	0
COC(=O)c1ccc2c(c1)C(=O)/C(=C/c1ccc(C)cc1)O2	-143
CC(=O)Nc1ccc(/C=N/N2CCCCC2)cc1	-96
COc1cc(CNCc2ccccn2)ccc1OCc1ccc(Cl)c(Cl)c1	-114
Cc1cccc(-c2noc(-c3ccc(Cl)cc3[N+](=O)[O-])n2)c1	-150.6
CCOc1ccccc1CNC(=O)c1cc2oc3ccccc3c2n1CC	0
